In the library only some 4% were active in any assay of this set; here they are far more common.
Beta cell apopt – inhibitors of cytokine-induced beta cell apoptosis, primary screen, luminescence; INS-1E cytokine-induced death, ATP luminescence, 48 h; percent of positive-control rescue, neutral wells zero; protection from apoptosis, % (no concentration beside the values); 300,000 compounds, 0.8% hits;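 active means Every replicate reaches about 75%, or at least half do and their mean reaches it too, limit read from the data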;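 further: higher means more ATP so stronger rescue from cytokine killing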
Mdm2 MdmX PPI – inhibitors of human Mdm2-MdmX association, primary screen, cell-based, luminescence, split luciferase, SaOS-2, uHTS. inhibition, % at 8 µM. SaOS-2 split-luciferase Mdm2/MdmX complementation. 330,000 compounds, 3% hits;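 active means inhibition of at least 50% at 8 µM in the primary screen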
Target sequence (O15151 whole entry, looked up): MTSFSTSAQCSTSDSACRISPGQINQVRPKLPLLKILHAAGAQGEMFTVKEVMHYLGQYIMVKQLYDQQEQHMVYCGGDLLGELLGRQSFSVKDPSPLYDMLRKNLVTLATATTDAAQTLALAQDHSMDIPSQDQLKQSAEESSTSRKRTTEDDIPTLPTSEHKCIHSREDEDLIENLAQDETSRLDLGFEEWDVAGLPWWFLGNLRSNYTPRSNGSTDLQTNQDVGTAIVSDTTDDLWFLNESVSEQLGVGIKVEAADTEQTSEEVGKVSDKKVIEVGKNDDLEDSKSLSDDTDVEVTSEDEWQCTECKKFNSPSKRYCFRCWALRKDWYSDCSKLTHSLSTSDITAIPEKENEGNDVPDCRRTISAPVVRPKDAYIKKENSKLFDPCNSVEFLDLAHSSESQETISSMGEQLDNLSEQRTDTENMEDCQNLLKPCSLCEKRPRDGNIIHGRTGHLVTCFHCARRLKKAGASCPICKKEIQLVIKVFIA
Target sequence (Q00987 whole entry, looked up): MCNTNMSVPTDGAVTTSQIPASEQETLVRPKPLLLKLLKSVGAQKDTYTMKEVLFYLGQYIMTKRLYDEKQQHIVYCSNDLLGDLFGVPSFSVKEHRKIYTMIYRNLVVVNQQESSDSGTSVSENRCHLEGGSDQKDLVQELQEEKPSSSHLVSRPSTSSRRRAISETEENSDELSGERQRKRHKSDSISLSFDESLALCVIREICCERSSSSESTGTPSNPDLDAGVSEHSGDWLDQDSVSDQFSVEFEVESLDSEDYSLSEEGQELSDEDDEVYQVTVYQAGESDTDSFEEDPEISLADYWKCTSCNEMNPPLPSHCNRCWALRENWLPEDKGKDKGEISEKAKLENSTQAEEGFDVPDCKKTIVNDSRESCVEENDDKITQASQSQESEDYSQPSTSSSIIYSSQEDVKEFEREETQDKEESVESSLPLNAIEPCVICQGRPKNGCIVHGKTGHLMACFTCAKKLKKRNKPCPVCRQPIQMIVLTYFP
Gli-Sufu block – Gli-Sufu pathway antagonists, primary screen, luciferase luminescence, Sufu-KO-LIGHT cells, uHTS. Sufu-KO-LIGHT fibroblasts, Gli luciferase reporter luminescence. inhibition, % at 5 µM. 340,000 compounds, 0.74% hits. AID 588413, 2011;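 active means inhibition above about 55%, limit read from the data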
697 NFkB inh – inhibitors of PMA/ionomycin-induced NF-kB reporter, 697 cells, primary screen, B-cell NF-kB inhibitor project, cell-based, luminescence, uHTS; 697 B-cell NF-kB luciferase reporter, 16 h; inhibition, % at 4 µM; 330,000 compounds, 0.33% hits; in the data active means inhibition above about 35%
Jurkat NFkB inh – inhibitors of induced NF-kB luciferase reporter, primary screen, TCR NF-kB activation inhibitor project, cell-based, luminescence, uHTS; 330,000 compounds, 0.53% hits; inhibition, % at 4 µM; AID 435003, 2010; Jurkat, PMA/ionomycin-induced NF-kB luciferase reporter; in the data active means inhibition above about 50%
Gli-Sufu confirm – Gli-SUFU pathway antagonists, confirmation, single concentration, luciferase luminescence, Sufu-KO-LIGHT cells; shares compounds with Gli-Sufu block; Gli luciferase reporter; inhibition, % at 5 µM; 2,500 compounds, 40% hits;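 active means mean inhibition at 5 µM reaching about 45%, limit read from the data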
SufuKO cytotox – cytotoxicity in Sufu-KO-LIGHT cells, confirmation, cytotoxicity control for Gli-SUFU antagonist project, cell-based, ATP luminescence, single concentration; shares compounds with Gli-Sufu block; cytotoxicity, % at 5 µM; 2,500 compounds, 32% hits;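 active means mean cytotoxicity at 5 µM above about 25%, limit read from the data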;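 further: cells exposed to compound overnight for roughly 16 to 18 hours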
Wnt3a counter – Wnt3a reporter signal inhibition, confirmation, counter-screen for Gli-SUFU antagonist project, Wnt-LIGHT cells, luminescence, single concentration | shares compounds with Gli-Sufu block | Wnt3a-driven luciferase reporter | inhibition, % at 6.25 µM | 2,500 compounds, 20% hits | AID 651995, 2013;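 active means mean inhibition above about 25%, limit read from the data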
Each line names hits and unclear results; the compound was inactive in the other large screens (follow-up assays come after a bar, where shown).

Cc1ccc(S(=O)(=O)N2CCOCC2)cc1NC(=O)CSc1nnc(COc2ccccc2F)n1N	none (no result: Beta cell apopt, Mdm2 MdmX PPI, 697 NFkB inh, Jurkat NFkB inh)
C/C(=N\NC(=O)C(=O)Nc1ccc(C)c(Cl)c1)c1ccncc1	Gli-Sufu block 62 | Gli-Sufu confirm 62 | SufuKO cytotox 32 | Wnt3a counter inactive
Cc1nc(-c2ccccc2)nc(-c2ccccc2)n1	none
Cc1cc(N2CCN(C(c3ccccc3)c3ccccc3)CC2)n2ncnc2n1	none (no result: Beta cell apopt)
CCOC(=O)C1CCN(C2=C(NS(=O)(=O)c3ccc(Br)cc3)C(=O)c3ccccc3C2=O)CC1	none | Gli-Sufu confirm inactive | SufuKO cytotox inactive | Wnt3a counter inactive
CCCCOC(=O)CCc1c(C)n[nH]c1C	none (no result: Beta cell apopt)
CC(C)NC(=O)c1ccccc1NC(=O)C1CCCO1 (centres undefined)	Gli-Sufu block 59 | Gli-Sufu confirm inactive | SufuKO cytotox inactive | Wnt3a counter inactive
COc1cccc(N2CCN(C(=O)C3CCN(S(=O)(=O)c4ccc5c(c4)oc(=O)n5C)CC3)CC2)c1	Gli-Sufu block 61 | Gli-Sufu confirm inactive | SufuKO cytotox inactive | Wnt3a counter inactive
Cc1sc2ncnc(N3CCN(S(=O)(=O)c4ccccc4)CC3)c2c1C	Beta cell apopt 99.1, Gli-Sufu block 59.6 | Gli-Sufu confirm 53.6 | SufuKO cytotox 25.8 | Wnt3a counter 30.4
COc1cc(C(=O)NCCc2c[nH]c3ccccc23)ccc1OCc1c(C)noc1C	none
Clc1nnc(Cl)c2c1ncn2Cc1ccccc1	none
Cc1cccc(N/C=C/c2onc(C)c2[N+](=O)[O-])c1	none | Gli-Sufu confirm inactive | SufuKO cytotox inactive | Wnt3a counter inactive
Cc1ccc(S(=O)(=O)N2CCN(c3ncnc4sccc34)CC2)cc1C	none (no result: Beta cell apopt) | Gli-Sufu confirm 47.2 | SufuKO cytotox 26.2 | Wnt3a counter 36.1
Cc1ccc(NC(=O)c2ncn(CC(=O)N3CCN(c4ccccn4)CC3)n2)cc1C	none (no result: Beta cell apopt, Jurkat NFkB inh)
O=C(CCCCCn1c(=S)[nH]c2cc3c(cc2c1=O)OCO3)NCCc1ccccc1	none
Cc1ccc(N2CCN(C(=O)c3nn(C)c4c3CS(=O)(=O)c3ccccc3-4)CC2C)cc1 (centres undefined)	none
COc1ccc(C2CC(c3ccccc3)=NN2S(=O)(=O)c2ccc(C)cc2)c(OC)c1 (centres undefined)	none | Gli-Sufu confirm inactive | SufuKO cytotox 37.4 | Wnt3a counter inactive
CN(C)CCCNC(=O)C(=O)Nc1ccc2c(c1)N(S(=O)(=O)c1cccs1)CCC2	none
O=c1[nH]c(Cn2nnc(-c3ccccc3)n2)nc2scc(-c3ccccc3)c12	none
CC(C)CC(OC(=O)c1ccc(Cl)nc1)C(=O)NC1CCCC1 (centres undefined)	Gli-Sufu block 55.8 | Gli-Sufu confirm inactive | SufuKO cytotox inactive | Wnt3a counter 50.1
Cc1nnc(NC(=O)Cn2nc(C)c3ccccc3c2=O)s1	none
COc1ccc(-c2nc3ccc([N+](=O)[O-])cc3[nH]2)cc1	none (no result: Mdm2 MdmX PPI, 697 NFkB inh, Jurkat NFkB inh)
CCOC(=O)C(NCc1ccccn1)(NC(=O)c1cccnc1)C(F)(F)F (centres undefined)	Gli-Sufu block 96 | Gli-Sufu confirm inactive | SufuKO cytotox inactive | Wnt3a counter inactive
COc1ccc(/C=C/C2=CCN(Cc3ccc(OC)cc3)CC2)cc1	none | Gli-Sufu confirm inactive | SufuKO cytotox inactive | Wnt3a counter inactive
COc1ccc(N2CCN(C(C)C(=O)N3CC(C)OC(C)C3)CC2)cc1 (centres undefined)	none | Gli-Sufu confirm inactive | SufuKO cytotox inactive | Wnt3a counter inactive
CCC(CC)COC(=O)C1=C(C)NC(=O)NC1c1cccc([N+](=O)[O-])c1 (centres undefined)	Gli-Sufu block 62.0 | Gli-Sufu confirm inactive | SufuKO cytotox inactive | Wnt3a counter inactive
CC(C)(C)[C@H]1COC(=O)[C@H](NC(=O)OCC2c3ccccc3-c3ccccc32)C/C=C\C[C@@H](CC(=O)N[C@@H](CO)Cc2ccccc2)C(=O)N1	Gli-Sufu block 57 | Gli-Sufu confirm 51 | SufuKO cytotox inactive | Wnt3a counter inactive
COc1cc(C2C3=C(COC3=O)Oc3cc4c(cc32)OCO4)cc(OC)c1OC (centres undefined)	Gli-Sufu block 56 (no result: Beta cell apopt, Mdm2 MdmX PPI, 697 NFkB inh, Jurkat NFkB inh) | Gli-Sufu confirm 57 | SufuKO cytotox 57 | Wnt3a counter inactive
CCOC(=O)N1CCN(C(=O)CS(=O)(=O)Cc2nc(-c3ccccc3F)oc2C)CC1	Gli-Sufu block 57.4 | Gli-Sufu confirm inactive | SufuKO cytotox 27.8 | Wnt3a counter inactive
COC(=O)c1ccccc1NC(=O)CSc1nc(C)cc(C)n1	none
O=C(CN1C(=O)NC2(CCSC2)C1=O)NCc1ccccc1 (centres undefined)	none
Cc1c(Br)c(C(F)(F)F)nn1CC(=O)N(C)C1CCCCC1	none
CC1=NN(C(N)=S)C(=O)C1N=Nc1ccc(O)cc1 (centres undefined)	Gli-Sufu block 57.4 (no result: Beta cell apopt) | Gli-Sufu confirm inactive | SufuKO cytotox inactive | Wnt3a counter inactive
CCCCOc1ccc(N2C(N)=NC(N)=NC23CCCCC3)cc1	Gli-Sufu block 59.1 | Gli-Sufu confirm 48.4 | SufuKO cytotox inactive | Wnt3a counter inactive
O=C(NCCc1ccccc1F)C1CC(=O)N(c2cccc(C(F)(F)F)c2)C1 (centres undefined)	none (no result: Beta cell apopt, Mdm2 MdmX PPI, 697 NFkB inh, Jurkat NFkB inh)
COc1cc(NC(=O)C(C)Oc2ccccc2)c(OC)cc1NC(=O)c1ccccc1 (centres undefined)	none (no result: Beta cell apopt)
Cc1nn(CC(=O)NC(C)CCc2ccccc2)c(=O)c2nn(-c3ccccc3)c(C)c12 (centres undefined)	none | Gli-Sufu confirm inactive | SufuKO cytotox inactive | Wnt3a counter inactive
CS(=O)(=O)N1CCCC(C(=O)N2CCc3ccccc3C2)C1 (centres undefined)	none | Gli-Sufu confirm inactive | SufuKO cytotox inactive | Wnt3a counter inactive
CCCCNCCCOc1ccc(C)cc1Br	Gli-Sufu block 67 | Gli-Sufu confirm inactive | SufuKO cytotox inactive | Wnt3a counter inactive
O=C(COC(=O)CSc1ccc(F)cc1)NCC1CCCCC1	Gli-Sufu block 95 | Gli-Sufu confirm inactive | SufuKO cytotox inactive | Wnt3a counter inactive
Nc1cccnc1S(=O)(=O)c1ccccc1	none
CCOc1ccc(NC(=S)NNc2ccnc3cc(Cl)ccc23)cc1	Gli-Sufu block 56 | Gli-Sufu confirm 66 | SufuKO cytotox inactive | Wnt3a counter inactive
O=C(N/N=C/c1ccc2c(c1)OCO2)c1ccc2c(c1)OCCO2	none
COC(=O)[C@@H]1C[C@@]2(O)[C@H](O)[C@H](O)[C@H](O)C[C@H]2N1Cc1ccc(-c2ccccc2)cc1	none
CCOC(=O)c1oc2ccccc2c1NC(=O)C1CCCCC1	Gli-Sufu block 97 | Gli-Sufu confirm inactive | SufuKO cytotox inactive | Wnt3a counter inactive
